Assay outcomes (PubChem BioAssay)
BAZ2B block: blocks human BAZ2B; AID 504333; 360,000 tested, 4.4% active; Q9UIF8; Potency, µM (highest dose often 114 µM), for the others: at the highest dose activity change, negative = inhibition, actives largely listed as inhibitors; AlphaScreen BAZ2B-H3K14Ac peptide displacement; note: % is set by controls: 0 for no effect and ±100 for the full control effect; nearly all actives have a fitted effect of over 60% in size
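Complex of BAZ2B and biotin-H3K14Ac (50 nM apiece) forms over 30 min at RT, then faces library compounds up to 110 uM for another 30 min; AlphaScreen beads added, 20 min dark incubation, luminescence read.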
Sfp inh: inhibitors of Bacillus subtilis Sfp phosphopantetheinyl transferase; Potency, µM, inactives show largest response in the series, negative = inhibition, most hits filed as inhibitors; AID 1490; 310,000 tested, 3.5% active; Biochemical Sfp PPTase activity, qHTS; Q9F4F7;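 note: the enzyme is Sfp with the accession as filed and its product quenches rhodamine fluorescence; 0% = enzyme reaction without inhibitor and -100% = no enzyme wells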
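Compounds were incubated with enzyme (final 15 nM) for 15 min at room temperature before substrate addition started the reaction. Fluorescence at 525 nm excitation, 598 nm emission was recorded immediately and after 30 minutes.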
HP1b binding inh: blocks HP1-beta chromodomain binding to methylated histone tails; AlphaScreen HP1-beta / biotin-H3K9me3 peptide binding; Potency, µM (highest dose often 114 µM), for the others: at the highest dose activity change, negative = inhibition, most hits filed as inhibitors; 390,000 tested, 0.56% active; note: nearly all actives have a fitted effect of over 70% in size
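HP1-beta protein (50 nM final) preincubated 30 min at room temperature with biotinylated H3(1-18)K9me3 peptide (50 nM) in PBS pH 7.4, 0.01% Tween-20, then compound added for 30 min. AlphaScreen streptavidin donor/nickel chelate acceptor beads (10 ug/mL final), 30 min dark, luminescence read.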
G9a inh: blocks human histone lysine methyltransferase G9a; Potency, µM (highest dose often 102 µM), inactives show at the highest dose activity, negative = inhibition, hits mostly inhibitors; 350,000 tested, 8.8% active; G9a H3K9 monomethylation, AlphaScreen, 2 h; note: % is set by controls: 0 for no effect and ±100 for the full control effect; nearly all actives have a fitted effect of over 75% in size
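Compounds were preincubated with 20 nM G9a for 15 min, after which biotinylated H3K9 peptide (500 nM) and SAM (20 uM) started a 2 h room-temperature reaction. Monomethylated product was quantified by antibody-based AlphaScreen chemiluminescence.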
JMJD2A Tudor: blocks the human JMJD2A Tudor domain | O75164 | AlphaScreen JMJD2A-Tudor / H3K4me3 peptide binding | Potency, µM (series often up to 114 µM), inactives show top-dose activity change, negative = inhibition, most hits filed as inhibitors | 390,000 tested, 4.4% active | AID 504339; note: % is set by controls: 0 for no effect and ±100 for the full control effect; nearly all actives have a fitted effect of over 50% in size
Target sequence (O75164 whole entry, looked up, the tested form may be a part): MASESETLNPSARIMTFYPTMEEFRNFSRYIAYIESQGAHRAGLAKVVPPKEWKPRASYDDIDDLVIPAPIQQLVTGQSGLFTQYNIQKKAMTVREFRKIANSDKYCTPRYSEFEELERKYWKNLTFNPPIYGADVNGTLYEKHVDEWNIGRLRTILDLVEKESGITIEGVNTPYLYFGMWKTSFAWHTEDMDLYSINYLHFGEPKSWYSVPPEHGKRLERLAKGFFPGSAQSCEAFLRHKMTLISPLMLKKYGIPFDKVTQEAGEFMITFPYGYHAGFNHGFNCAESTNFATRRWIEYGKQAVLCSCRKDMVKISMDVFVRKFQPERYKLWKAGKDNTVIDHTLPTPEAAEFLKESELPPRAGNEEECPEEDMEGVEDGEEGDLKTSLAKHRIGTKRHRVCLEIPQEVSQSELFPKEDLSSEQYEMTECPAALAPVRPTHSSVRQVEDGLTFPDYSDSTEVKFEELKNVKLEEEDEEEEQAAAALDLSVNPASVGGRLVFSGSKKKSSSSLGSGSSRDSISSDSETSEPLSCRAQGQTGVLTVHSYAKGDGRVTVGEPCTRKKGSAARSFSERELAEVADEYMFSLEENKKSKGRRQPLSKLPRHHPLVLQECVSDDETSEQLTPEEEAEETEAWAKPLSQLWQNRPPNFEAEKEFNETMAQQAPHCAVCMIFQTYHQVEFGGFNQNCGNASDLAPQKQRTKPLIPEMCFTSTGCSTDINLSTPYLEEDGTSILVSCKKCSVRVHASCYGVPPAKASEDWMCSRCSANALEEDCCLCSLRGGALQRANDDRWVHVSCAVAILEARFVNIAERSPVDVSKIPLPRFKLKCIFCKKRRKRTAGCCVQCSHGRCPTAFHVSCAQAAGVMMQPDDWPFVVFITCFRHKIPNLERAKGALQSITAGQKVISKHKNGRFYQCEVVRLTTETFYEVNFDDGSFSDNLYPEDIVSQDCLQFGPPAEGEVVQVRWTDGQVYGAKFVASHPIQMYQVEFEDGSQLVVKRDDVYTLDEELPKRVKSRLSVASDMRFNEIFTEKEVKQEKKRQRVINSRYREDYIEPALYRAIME
An asterisk follows results filed as active; [ ] = dose if it differs, or a comment. A selection: hits, their analogues and other compounds. The true share with any hit is near 12%. Calls come from the whole dose curve; as a rule, active = well fitted curve in the direction sought with a large enough effect; inconclusive = small, poorly fitted or top-dose-only effect, or another doubt; inactive = no such curve, though single readings can be large; an effect the other way counts as inactive or inconclusive. Potency is the fitted concentration of half-maximal effect.

`COc1ccccc1N1CCN(CC(O)COc2ccc(C)cc2C(C)(C)C)CC1` (stereo not drawn) gave BAZ2B block 32µM*, HP1b binding inh inconclusive, G9a inh 14µM* and JMJD2A Tudor inconclusive.
`Cc1ccc(C2C3=C(CC(C)(C)CC3=O)N=C3c4ccccc4C(=O)C32)cc1` (stereo not drawn) gave BAZ2B block 16µM*, Sfp inh -17%, HP1b binding inh inconclusive, G9a inh 5µM* and JMJD2A Tudor 45µM*.
`CCOC(=O)C1CCCN(C2=NC(=O)/C(=C/c3ccc(OC)cc3)S2)C1` (stereo not drawn) gave BAZ2B block 2%, Sfp inh 7%, HP1b binding inh 17%, G9a inh -5% and JMJD2A Tudor -15%.
Screening O=C(NNC(=O)c1ccc(F)cc1)C(=O)N1CCCCC1 returned BAZ2B block 8%, Sfp inh 6%, HP1b binding inh 10%, G9a inh inconclusive and JMJD2A Tudor 25µM*.
For Cc1cc(N)ccc1N1CCCC1 the results were BAZ2B block 45µM*, Sfp inh 14µM*, HP1b binding inh 50µM*, G9a inh inconclusive and JMJD2A Tudor 20µM*.
O=C1C(=O)N(Cc2cccnc2)C(c2ccccn2)/C1=C(/O)c1ccc(F)cc1 (stereo not drawn) was read as BAZ2B block inconclusive, Sfp inh 89µM*, HP1b binding inh 3%, G9a inh inconclusive and JMJD2A Tudor inconclusive.
`COc1ccc(NC(=S)N(CCc2c(C)[nH]c3ccccc23)Cc2cccnc2)cc1` gave BAZ2B block 35µM*, Sfp inh 2%, HP1b binding inh -16%, G9a inh 71µM* and JMJD2A Tudor inconclusive.
`Cc1cccc(NC(=O)COC(=O)C(NC(=O)c2cccc(S(=O)(=O)N3CCOCC3)c2)C(C)C)c1` (stereo not drawn) gave HP1b binding inh 31% and JMJD2A Tudor -9%.
Screening S=C(Nc1cccc(Cl)c1)NC1CCCCC1 returned BAZ2B block 4%, Sfp inh 9%, HP1b binding inh 49%, G9a inh 44% and JMJD2A Tudor -4%.
Screening CCOc1cc(C2NC(=O)c3c(sc4c3CCN(C)C4)N2)ccc1OC(=O)c1ccc(F)cc1 (stereo not drawn) returned BAZ2B block -1%, HP1b binding inh 24%, G9a inh -30%[59 µM] and JMJD2A Tudor -11%.
Screening CCn1c(SCc2nc3sc(C(=O)O)c(C)c3c(=O)[nH]2)nc2ccccc21 returned BAZ2B block 25µM*, Sfp inh inconclusive, HP1b binding inh 28µM*, G9a inh 2.5µM* and JMJD2A Tudor 40µM*.
For CC(C)C[C@@H]1NC(=O)[C@H](C(C)C)NC(=O)c2cc([N+](=O)[O-])cc(I)c2OCC[C@@H](C(N)=O)NC1=O the results were BAZ2B block -35%, Sfp inh 6%, HP1b binding inh 38%, G9a inh 45µM* and JMJD2A Tudor -25%.
CCCCNC(=O)c1cc2c(-c3ccc(Cl)cc3)nn(C)c2s1 was read as BAZ2B block -5%, Sfp inh 15%, HP1b binding inh 56%, G9a inh 19% and JMJD2A Tudor -3%.
For COc1cc(C(=O)Nc2ccc(S(=O)(=O)N(C)c3ccccc3)cc2)cc(OC)c1OC the results were BAZ2B block -6%, Sfp inh 8%, HP1b binding inh 21%, G9a inh 10%[59 µM] and JMJD2A Tudor -12%.
For CCN(CC)S(=O)(=O)c1ccc(N2CCCC2)c(NC(=O)c2ccc(OC)cc2OC)c1 the results were BAZ2B block -32%, Sfp inh 79µM*, HP1b binding inh 18%, G9a inh 28µM* and JMJD2A Tudor -32%.
O=S(=O)(Nc1ccc(Br)cc1)c1cccc(NC(=S)NCCN2CCOCC2)c1 was read as BAZ2B block -15%, Sfp inh inconclusive, HP1b binding inh -14%, G9a inh 32µM* and JMJD2A Tudor -14%.
Screening Clc1ccccc1-c1ccc2ncnc(NCc3cccs3)c2c1 returned BAZ2B block -11%, HP1b binding inh 80%, G9a inh -3%[12.7 µM] and JMJD2A Tudor -34%.
